# Article PMC7862700, “An all-to-all approach to the identification of sequence-specific readers for epigenetic DNA modifications on cytosine”
# What was measured:
# Assay in all cases: DAPPL (digital affinity profiling via proximity ligation, sequencing); 10 mM Tris-HCl pH 7.5, 50 mM NaCl, 1 mM DTT, 4% glycerol, room temperature, 30 min; GST-TFs on glutathione beads, 16-mer random dsDNA library, 0.1% formaldehyde crosslink after washing; high values mean tight binding
# [1] = target: T1, FLI1 (Homo sapiens, UniProt Q01543 1-452); conditions: protein: recombinant; tags: N-terminal GST; dsDNA, one strand shown
# T1 sequence: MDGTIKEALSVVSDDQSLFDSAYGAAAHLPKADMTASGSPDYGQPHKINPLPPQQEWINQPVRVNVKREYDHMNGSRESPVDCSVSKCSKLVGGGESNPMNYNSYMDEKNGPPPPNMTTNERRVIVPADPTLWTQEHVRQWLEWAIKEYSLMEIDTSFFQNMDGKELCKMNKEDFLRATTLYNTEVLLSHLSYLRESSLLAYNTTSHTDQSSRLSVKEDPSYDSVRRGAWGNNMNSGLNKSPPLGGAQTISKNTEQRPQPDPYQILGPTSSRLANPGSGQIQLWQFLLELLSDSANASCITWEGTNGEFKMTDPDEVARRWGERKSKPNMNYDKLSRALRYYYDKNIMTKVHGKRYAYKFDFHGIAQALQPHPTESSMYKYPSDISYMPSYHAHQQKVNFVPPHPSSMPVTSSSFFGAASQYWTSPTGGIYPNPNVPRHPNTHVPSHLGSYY
# Method in brief: (§1)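 A tag-only sample was pooled with DNA-barcoded human transcription factors that had been expressed in yeast as GST fusions and captured on glutathione beads. The pools were incubated for 30 min at room temperature with 200 nmole of a random double-stranded 16-mer DNA library in Tris/NaCl/DTT/glycerol buffer, then washed, crosslinked with 0.1% formaldehyde, proximity-ligated (BsaI/T4 ligase, 1 h, 37 °C), PCR-amplified and sequenced on an Illumina NextSeq500. Binding signal is each hexamer's read frequency for a factor divided by its frequency for the tag-only sample.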
# [2] = target: T2, ELK1 (Homo sapiens, UniProt P19419 1-428); conditions: protein: recombinant; tags: N-terminal GST; dsDNA, one strand shown
# T2 sequence: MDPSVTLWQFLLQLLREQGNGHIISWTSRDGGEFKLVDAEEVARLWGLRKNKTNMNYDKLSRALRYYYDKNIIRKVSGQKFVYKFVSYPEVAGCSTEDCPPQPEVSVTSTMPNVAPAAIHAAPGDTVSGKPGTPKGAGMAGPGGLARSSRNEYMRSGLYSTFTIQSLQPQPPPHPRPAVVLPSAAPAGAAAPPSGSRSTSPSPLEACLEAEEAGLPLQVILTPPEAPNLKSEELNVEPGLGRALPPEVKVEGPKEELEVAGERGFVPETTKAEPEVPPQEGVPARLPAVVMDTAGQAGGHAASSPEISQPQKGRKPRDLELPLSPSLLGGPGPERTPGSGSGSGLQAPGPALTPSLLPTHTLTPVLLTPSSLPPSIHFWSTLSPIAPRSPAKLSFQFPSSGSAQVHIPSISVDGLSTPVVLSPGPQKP
# Method in brief: as §1
# [3] = target: T3, GABPA (Homo sapiens, UniProt Q06546 1-454); conditions: protein: recombinant; tags: N-terminal GST; dsDNA, one strand shown
# T3 sequence: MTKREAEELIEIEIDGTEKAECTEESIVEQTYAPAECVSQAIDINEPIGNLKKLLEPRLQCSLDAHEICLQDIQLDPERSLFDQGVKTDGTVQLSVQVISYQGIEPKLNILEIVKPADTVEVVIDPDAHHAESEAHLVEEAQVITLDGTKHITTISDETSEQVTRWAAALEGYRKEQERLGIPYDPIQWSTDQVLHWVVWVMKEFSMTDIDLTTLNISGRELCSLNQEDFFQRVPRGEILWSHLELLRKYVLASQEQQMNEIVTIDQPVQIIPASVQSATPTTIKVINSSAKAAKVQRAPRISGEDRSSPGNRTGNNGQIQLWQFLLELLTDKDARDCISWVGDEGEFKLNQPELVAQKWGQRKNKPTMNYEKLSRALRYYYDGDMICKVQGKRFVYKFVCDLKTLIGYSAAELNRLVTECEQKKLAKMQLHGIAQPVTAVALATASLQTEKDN
# Method in brief: as §1
# [4] = target: T4, ERG (Homo sapiens, UniProt P11308 1-479); conditions: protein: recombinant; tags: N-terminal GST; dsDNA, one strand shown
# T4 sequence: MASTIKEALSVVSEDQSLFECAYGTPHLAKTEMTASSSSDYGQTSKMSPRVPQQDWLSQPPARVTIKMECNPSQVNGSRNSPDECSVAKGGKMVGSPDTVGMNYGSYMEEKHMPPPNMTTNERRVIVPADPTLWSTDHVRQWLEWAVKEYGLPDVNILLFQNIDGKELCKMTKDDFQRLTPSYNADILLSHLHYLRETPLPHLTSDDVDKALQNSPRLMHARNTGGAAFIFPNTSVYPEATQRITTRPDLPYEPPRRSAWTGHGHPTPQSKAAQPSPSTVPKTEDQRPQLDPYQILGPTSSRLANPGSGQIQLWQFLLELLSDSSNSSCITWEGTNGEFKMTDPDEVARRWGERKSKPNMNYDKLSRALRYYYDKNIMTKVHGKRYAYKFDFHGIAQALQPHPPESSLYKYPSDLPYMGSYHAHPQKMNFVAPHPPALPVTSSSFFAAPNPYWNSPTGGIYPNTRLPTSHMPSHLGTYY
# Method in brief: as §1
# [5] = target: ELF1 (Homo sapiens, UniProt P32519 1-619); conditions: protein: recombinant; tags: N-terminal GST; dsDNA, one strand shown
# Chain of ELF1 (P32519 whole entry): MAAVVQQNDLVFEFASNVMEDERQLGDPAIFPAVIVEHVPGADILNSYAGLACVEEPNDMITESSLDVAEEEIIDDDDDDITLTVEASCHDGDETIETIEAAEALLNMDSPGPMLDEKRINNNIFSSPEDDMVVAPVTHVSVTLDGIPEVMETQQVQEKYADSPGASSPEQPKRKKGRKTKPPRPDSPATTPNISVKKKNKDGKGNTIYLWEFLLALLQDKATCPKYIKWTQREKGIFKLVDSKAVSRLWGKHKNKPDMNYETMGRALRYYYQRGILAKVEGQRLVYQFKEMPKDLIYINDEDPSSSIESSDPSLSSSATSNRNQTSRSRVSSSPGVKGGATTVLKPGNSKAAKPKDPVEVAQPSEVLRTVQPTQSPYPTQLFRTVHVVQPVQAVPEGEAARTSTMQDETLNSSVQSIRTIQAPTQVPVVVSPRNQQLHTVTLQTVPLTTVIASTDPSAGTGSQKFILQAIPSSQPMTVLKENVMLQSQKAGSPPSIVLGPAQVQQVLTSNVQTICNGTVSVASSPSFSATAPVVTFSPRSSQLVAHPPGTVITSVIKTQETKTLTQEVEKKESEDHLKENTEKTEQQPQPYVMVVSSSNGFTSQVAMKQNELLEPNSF
# Method in brief: as §1
# [6] = target: T5, EHF (Homo sapiens, UniProt Q9NZC4 1-300); conditions: protein: recombinant; tags: N-terminal GST; dsDNA, one strand shown
# T5 sequence: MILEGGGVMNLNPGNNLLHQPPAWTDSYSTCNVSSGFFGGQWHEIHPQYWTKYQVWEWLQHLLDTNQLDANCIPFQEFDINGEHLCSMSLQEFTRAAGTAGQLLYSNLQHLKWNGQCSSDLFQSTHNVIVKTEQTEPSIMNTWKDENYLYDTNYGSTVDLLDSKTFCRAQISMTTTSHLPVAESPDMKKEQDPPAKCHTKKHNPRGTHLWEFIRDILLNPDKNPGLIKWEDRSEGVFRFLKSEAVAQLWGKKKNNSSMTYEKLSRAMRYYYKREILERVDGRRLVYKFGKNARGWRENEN
# Method in brief: as §1
# [7] = target: SPI1 (Homo sapiens, UniProt P17947 1-270); conditions: protein: recombinant; tags: N-terminal GST; dsDNA, one strand shown
# Method in brief: as §1
# [8] = target: SPIB (Homo sapiens, UniProt Q01892 1-262); conditions: protein: recombinant; tags: N-terminal GST; dsDNA, one strand shown
# Chain of SPIB (Q01892 whole entry): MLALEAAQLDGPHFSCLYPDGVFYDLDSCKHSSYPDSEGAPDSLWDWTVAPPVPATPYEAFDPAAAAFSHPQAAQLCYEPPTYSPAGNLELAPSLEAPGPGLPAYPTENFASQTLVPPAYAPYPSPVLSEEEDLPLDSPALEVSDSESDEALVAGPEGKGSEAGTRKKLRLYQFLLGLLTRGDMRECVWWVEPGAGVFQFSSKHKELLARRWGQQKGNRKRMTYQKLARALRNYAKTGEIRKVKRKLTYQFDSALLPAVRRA
# Method in brief: as §1
# [9] = target: T6, FEV (Homo sapiens, UniProt Q99581 1-238); conditions: protein: recombinant; tags: N-terminal GST; dsDNA, one strand shown
# T6 sequence: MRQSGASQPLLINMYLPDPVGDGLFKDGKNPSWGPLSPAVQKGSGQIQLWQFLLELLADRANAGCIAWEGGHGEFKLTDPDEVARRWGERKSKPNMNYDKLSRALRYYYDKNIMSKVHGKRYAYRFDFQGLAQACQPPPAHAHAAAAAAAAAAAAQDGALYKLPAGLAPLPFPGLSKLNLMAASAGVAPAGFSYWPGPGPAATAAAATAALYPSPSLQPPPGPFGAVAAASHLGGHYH
# Method in brief: as §1
# [10] = target: ETV5 (Homo sapiens, UniProt P41161 1-510); conditions: protein: recombinant; tags: N-terminal GST; dsDNA, one strand shown
# Chain of ETV5 (P41161 whole entry): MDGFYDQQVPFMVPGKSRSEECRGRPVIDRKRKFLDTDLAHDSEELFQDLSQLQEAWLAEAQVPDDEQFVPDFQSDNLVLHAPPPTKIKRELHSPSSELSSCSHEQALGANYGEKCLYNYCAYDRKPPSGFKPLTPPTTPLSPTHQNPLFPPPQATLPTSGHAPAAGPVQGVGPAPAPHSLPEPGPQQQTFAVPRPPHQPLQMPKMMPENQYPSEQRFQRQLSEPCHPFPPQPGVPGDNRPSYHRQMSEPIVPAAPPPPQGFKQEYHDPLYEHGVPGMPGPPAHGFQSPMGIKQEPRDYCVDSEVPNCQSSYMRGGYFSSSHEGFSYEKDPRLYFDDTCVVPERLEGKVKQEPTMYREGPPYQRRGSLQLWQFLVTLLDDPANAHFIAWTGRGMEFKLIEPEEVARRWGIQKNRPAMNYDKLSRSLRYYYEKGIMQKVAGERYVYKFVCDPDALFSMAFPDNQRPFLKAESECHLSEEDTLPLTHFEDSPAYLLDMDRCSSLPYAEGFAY
# Method in brief: as §1
# [11] = target: HSF1 (Homo sapiens, UniProt Q00613 1-529); conditions: protein: recombinant; tags: N-terminal GST; chain copies: 3; dsDNA, one strand shown
# Chain of HSF1 (Q00613 whole entry): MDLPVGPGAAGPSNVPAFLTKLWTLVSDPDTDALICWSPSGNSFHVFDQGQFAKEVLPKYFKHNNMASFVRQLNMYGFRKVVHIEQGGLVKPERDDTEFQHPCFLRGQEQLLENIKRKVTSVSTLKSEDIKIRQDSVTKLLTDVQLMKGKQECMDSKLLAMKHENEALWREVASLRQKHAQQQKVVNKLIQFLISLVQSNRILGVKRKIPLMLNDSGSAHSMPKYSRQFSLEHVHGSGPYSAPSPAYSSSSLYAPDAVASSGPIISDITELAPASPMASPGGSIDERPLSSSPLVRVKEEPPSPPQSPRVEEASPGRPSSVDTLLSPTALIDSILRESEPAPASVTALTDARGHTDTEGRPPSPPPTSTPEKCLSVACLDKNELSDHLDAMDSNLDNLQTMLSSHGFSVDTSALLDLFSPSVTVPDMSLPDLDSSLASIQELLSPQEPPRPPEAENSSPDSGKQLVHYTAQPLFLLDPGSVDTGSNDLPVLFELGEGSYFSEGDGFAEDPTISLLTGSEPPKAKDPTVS
# Method in brief: as §1
# [12] = target: T7, SPIC (Homo sapiens, UniProt Q8N5J4 1-248); conditions: protein: recombinant; tags: N-terminal GST; dsDNA, one strand shown
# T7 sequence: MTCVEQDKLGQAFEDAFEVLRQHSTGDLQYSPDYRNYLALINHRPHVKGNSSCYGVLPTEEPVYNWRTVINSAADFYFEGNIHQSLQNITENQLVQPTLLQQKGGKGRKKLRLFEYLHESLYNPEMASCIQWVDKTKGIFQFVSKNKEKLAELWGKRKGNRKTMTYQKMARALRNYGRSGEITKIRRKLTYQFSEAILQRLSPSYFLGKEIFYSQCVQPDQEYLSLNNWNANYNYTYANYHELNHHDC
# Method in brief: as §1
# [13] = target: ELF4 (Homo sapiens, UniProt Q99607 1-663); conditions: protein: recombinant; tags: N-terminal GST; dsDNA, one strand shown
# Chain of ELF4 (Q99607 whole entry): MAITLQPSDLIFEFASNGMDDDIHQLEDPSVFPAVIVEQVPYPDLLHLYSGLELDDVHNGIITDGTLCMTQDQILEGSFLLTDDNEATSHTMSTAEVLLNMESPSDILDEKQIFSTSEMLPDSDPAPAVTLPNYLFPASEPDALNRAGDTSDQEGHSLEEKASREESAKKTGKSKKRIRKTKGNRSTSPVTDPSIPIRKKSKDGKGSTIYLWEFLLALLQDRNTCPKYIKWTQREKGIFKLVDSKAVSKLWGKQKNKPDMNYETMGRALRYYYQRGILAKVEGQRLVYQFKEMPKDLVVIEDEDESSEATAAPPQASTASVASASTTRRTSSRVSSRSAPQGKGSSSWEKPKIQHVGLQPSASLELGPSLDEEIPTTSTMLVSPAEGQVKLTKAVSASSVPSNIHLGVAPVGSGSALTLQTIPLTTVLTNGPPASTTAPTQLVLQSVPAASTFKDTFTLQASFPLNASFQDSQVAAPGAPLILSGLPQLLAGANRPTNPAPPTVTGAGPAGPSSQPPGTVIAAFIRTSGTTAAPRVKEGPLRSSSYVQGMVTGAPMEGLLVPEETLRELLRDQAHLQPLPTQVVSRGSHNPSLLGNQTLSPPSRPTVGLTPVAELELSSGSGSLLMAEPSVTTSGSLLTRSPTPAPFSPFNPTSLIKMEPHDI
# Method in brief: as §1
# [14] = target: T8, ELK4 (Homo sapiens, UniProt P28324-2 1-405); conditions: protein: recombinant; tags: N-terminal GST; dsDNA, one strand shown
# T8 sequence: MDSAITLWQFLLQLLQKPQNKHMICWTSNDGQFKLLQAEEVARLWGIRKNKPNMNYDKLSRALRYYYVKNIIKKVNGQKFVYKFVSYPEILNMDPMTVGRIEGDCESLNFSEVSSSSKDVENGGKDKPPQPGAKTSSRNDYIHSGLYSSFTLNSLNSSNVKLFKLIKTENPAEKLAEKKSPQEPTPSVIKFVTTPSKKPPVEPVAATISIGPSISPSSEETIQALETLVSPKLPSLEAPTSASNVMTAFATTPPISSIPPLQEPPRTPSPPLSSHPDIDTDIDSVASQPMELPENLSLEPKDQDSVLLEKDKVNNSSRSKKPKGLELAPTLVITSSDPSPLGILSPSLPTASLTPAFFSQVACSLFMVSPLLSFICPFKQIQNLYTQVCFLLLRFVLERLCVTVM
# Method in brief: as §1
# [15] = target: T9, ETV2 (Homo sapiens, UniProt O00321 1-342); conditions: protein: recombinant; tags: N-terminal GST; dsDNA, one strand shown
# T9 sequence: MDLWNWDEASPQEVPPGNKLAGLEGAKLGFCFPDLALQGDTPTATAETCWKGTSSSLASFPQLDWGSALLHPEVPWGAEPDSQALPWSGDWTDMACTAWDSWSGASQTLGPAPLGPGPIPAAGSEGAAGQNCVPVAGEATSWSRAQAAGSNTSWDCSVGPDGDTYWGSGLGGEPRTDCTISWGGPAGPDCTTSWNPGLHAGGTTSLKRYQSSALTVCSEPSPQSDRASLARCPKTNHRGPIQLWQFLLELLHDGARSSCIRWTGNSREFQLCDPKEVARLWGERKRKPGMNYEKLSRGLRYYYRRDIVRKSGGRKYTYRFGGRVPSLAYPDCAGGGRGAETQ
# Method in brief: as §1
# [16] = target: T10, ELF3 (Homo sapiens, UniProt P78545 1-371); conditions: protein: recombinant; tags: N-terminal GST; dsDNA, one strand shown
# T10 sequence: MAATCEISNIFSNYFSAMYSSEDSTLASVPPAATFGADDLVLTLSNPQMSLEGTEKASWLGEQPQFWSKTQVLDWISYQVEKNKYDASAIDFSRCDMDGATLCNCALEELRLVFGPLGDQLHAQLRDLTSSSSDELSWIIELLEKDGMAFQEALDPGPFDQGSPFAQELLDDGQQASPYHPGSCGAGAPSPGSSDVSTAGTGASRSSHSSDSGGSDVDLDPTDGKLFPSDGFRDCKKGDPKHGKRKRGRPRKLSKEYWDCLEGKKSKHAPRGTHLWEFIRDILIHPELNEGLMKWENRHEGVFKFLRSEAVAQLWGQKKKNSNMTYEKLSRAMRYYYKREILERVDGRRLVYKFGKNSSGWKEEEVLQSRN
# Method in brief: as §1
# [17] = target: CRX (Homo sapiens, UniProt O43186 1-299); conditions: protein: recombinant; tags: N-terminal GST; dsDNA, one strand shown
# Chain of CRX (O43186 whole entry): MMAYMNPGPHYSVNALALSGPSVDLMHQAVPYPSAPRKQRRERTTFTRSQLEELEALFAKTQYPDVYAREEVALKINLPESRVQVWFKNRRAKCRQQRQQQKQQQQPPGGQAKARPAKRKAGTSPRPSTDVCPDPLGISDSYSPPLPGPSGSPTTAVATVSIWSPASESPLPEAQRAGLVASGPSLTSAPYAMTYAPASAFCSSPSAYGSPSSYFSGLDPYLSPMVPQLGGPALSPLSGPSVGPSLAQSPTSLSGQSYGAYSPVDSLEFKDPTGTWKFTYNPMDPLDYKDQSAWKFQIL
# Method in brief: as §1
# [18] = target: ETV1 (Homo sapiens, UniProt P50549 1-477); conditions: protein: recombinant; tags: N-terminal GST; dsDNA, one strand shown
# Chain of ETV1 (P50549 whole entry): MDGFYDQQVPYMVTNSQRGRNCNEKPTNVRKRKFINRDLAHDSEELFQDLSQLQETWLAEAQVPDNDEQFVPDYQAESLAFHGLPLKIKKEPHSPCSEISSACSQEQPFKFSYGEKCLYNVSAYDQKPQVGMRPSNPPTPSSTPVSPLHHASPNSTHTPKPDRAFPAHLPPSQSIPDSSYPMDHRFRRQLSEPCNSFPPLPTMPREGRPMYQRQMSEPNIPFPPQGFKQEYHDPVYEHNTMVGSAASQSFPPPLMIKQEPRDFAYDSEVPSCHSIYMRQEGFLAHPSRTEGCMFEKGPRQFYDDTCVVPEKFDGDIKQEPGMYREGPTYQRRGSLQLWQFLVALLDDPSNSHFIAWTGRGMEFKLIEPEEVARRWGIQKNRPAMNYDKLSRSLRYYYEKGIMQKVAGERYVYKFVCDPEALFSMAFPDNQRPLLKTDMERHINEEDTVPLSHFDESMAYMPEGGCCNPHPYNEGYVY
# Method in brief: as §1
sequence,measurement,setting,value
ATAGCT,binding signal,[1],"1.13 fold enrichment (6-mer frequency, TF over GST control)"
same,binding signal,[2],"1.08 fold enrichment (6-mer frequency, TF over GST control)"
same,binding signal,[3],"1.2 fold enrichment (6-mer frequency, TF over GST control)"
same,binding signal,[4],"1.07 fold enrichment (6-mer frequency, TF over GST control)"
same,binding signal,[5],"1.19 fold enrichment (6-mer frequency, TF over GST control)"
same,binding signal,[6],"1.25 fold enrichment (6-mer frequency, TF over GST control)"
same,binding signal,[7],"1.17 fold enrichment (6-mer frequency, TF over GST control)"
same,binding signal,[8],"1.09 fold enrichment (6-mer frequency, TF over GST control)"
same,binding signal,[9],"1.16 fold enrichment (6-mer frequency, TF over GST control)"
same,binding signal,[10],"1.2 fold enrichment (6-mer frequency, TF over GST control)"
same,binding signal,[11],"1.06 fold enrichment (6-mer frequency, TF over GST control)"
same,binding signal,[12],"1.15 fold enrichment (6-mer frequency, TF over GST control)"
same,binding signal,[13],"1.07 fold enrichment (6-mer frequency, TF over GST control)"
same,binding signal,[14],"1.25 fold enrichment (6-mer frequency, TF over GST control)"
same,binding signal,[15],"1.27 fold enrichment (6-mer frequency, TF over GST control)"
same,binding signal,[16],"1.26 fold enrichment (6-mer frequency, TF over GST control)"
same,binding signal,[17],"1.26 fold enrichment (6-mer frequency, TF over GST control)"
same,binding signal,[18],"1.11 fold enrichment (6-mer frequency, TF over GST control)"
